Results: PubChem BioAssay AID624330 (Southern Research Specialized Biocontainment Screening …, 2012)
Among all 340,000 compounds or so, about 2,100 (0.62%) were called active. Not all results are given here. Measured potencies and affinities stand elsewhere. Values without a mark were called inactive.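 How the source made its calls: active means first-screen hits whose inhibition reached a set limit at any dose in the follow-up dose series; inconclusive means inhibition above the set first-screen limit but never retested; inactive means the rest.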

Biological target: Rac GTPase-activating protein 1 (Homo sapiens) (UniProt Q9H0H5)
Test: MgcRacGAP GTPase-activating activity inhibitors, confirmation, biochemical, ADP Hunter fluorescence, primary and confirmatory (AID 624330);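 further: fluorescence reports GDP produced by GAP-driven GTP hydrolysis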
Conditions: MgcRacGAP-stimulated Rac1 GTP hydrolysis, at 30 µM, hits give high values, GST-tagged Rac1 F28L mutant substrate

Sequence of Rac GTPase-activating protein 1 (Homo sapiens) (Q9H0H5 whole entry, looked up): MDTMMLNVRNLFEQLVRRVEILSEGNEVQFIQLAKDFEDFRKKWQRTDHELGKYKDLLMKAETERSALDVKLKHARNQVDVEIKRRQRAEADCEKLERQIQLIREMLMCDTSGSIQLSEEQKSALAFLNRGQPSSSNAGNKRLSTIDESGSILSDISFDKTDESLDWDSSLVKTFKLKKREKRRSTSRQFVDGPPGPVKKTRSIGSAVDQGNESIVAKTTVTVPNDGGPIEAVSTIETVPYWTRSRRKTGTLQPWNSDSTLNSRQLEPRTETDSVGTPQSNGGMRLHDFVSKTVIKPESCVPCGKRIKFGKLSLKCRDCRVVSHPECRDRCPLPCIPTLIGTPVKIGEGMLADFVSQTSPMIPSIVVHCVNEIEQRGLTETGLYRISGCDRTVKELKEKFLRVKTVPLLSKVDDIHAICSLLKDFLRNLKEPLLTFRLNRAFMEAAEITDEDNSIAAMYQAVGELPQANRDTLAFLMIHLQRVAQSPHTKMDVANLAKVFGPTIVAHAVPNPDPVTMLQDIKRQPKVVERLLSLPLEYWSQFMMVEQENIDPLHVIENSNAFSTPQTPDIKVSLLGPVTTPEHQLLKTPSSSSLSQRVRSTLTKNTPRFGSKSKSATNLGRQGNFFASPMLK

Compound | inhibition
NS(=O)(=O)c1ccc(NC(=O)CSc2nc3c(c(=O)[nH]2)CCCC3)cc1 | 6.37%
COc1ccc(CNC(=O)CN2CCN(c3ccc(F)cc3)CC2)cc1 | 6.2%
CCN(CC(=O)NCc1ccc(F)cc1)C(=O)CN1CCN(c2ccccc2OC)CC1 | 2.73%
CCOc1ccccc1NC(=O)Cn1cnc2c(cnn2-c2ccc(C)c(C)c2)c1=O | 9.09%
CC[C@@]1(C(=O)OC)N[C@H](CN(C)C(=O)c2ccc(F)cc2)[C@@H]2C(=O)N(Cc3ccccc3)C(=O)[C@@H]21 | 1.15%
CC(C)Cc1nnc(NC(=O)CCC(=O)NCCc2ccc(Cl)cc2)s1 | 4.94%
CC12CCC3c4ccc(O)cc4CCC3C1CCC2=O (configuration not stated) | 5.82%
C[C@]12CC[C@@H]3c4ccc(O)cc4CC[C@H]3[C@@H]1CCC2=O | 9.39%
CC(O)Cn1c(N2CCCC2)nc2c1c(=O)[nH]c(=O)n2C (configuration not stated) | 4.91%
c1cncc(-c2nc3cc4ccccc4cc3[nH]2)c1 | 21.6%
c1cncc(-c2nc3ccccc3[nH]2)c1 | 3.11%
Cc1nc2ccc(-c3nc4cc(N)ccc4o3)cc2[nH]1 | 4.01%
Cc1ccc2nc(C3CCCCC3)[nH]c2c1 | 9.42%
O=[N+]([O-])c1ccc2nc(C3CCCCC3)[nH]c2c1 | 6.17%
Cc1nc2ccc(-c3nc4ccccc4[nH]3)cc2[nH]1 | 22.2%
O=[N+]([O-])c1ccc2nc(-c3ccc(Cl)cc3)[nH]c2c1 | 9.26%
Clc1ccc(-c2nc3ccncc3[nH]2)cc1 | -13.9%
C=CCNC(=S)NNC(=O)c1ccc2c(c1)OCO2 | 4.79%
CC(NC(=O)C(=O)N1CCOCC1)C(c1cccs1)N1CCN(c2ccccc2)CC1 (configuration not stated) | 11%
CC1CCCN(C(=O)C2CCN(S(=O)(=O)c3ccc4c(c3)CC(C)N4C(=O)C3CC3)CC2)C1 (configuration not stated) | -0.15%
COc1ccc(CNC(=O)C(NS(=O)(=O)c2ccc3c(c2)CCCN3C(C)=O)C(C)C)cc1 (configuration not stated) | 6.24%
COc1cccc(CNC(=O)CCS(=O)(=O)c2ccc3c(c2)NC(=O)CS3)c1 | 6.72%
O=C1c2ccccc2NC(c2ccccn2)N1c1ccccc1F (configuration not stated) | 6.7%
O=C(NC1CCCCC1)c1cc(S(=O)(=O)N2CCCC2)ccc1Cl | 9.3%
CCOC(=O)COc1nc(OC)nc(N2CCOCC2)n1 | 13%

Compound | inhibition
Nc1cccc(-c2nc3ccccc3[nH]2)c1 | 8.22%
Nc1ccc(-c2nc3ccccc3[nH]2)cc1 | 8.27%
Nc1ccc2nc(-c3cccc(-c4nc5ccc(N)cc5[nH]4)c3)[nH]c2c1 | 25.9%
Nc1ccc2nc(C(F)(F)F)[nH]c2c1 | 7.12%
O=C(OCC(=O)N1CCN(C(=O)c2ccco2)CC1)c1sc2cc(F)ccc2c1Cl | 3.78%
COC(=O)c1ccc(C(=O)OC)c(NC(=O)CN(C)Cc2cccc(Cl)c2Cl)c1 | 5.99%
Cc1nc2cc3nc(C)sc3cc2s1 | 10.8%
O=C(CCc1ccc(O)cc1)NN=Cc1ccc2c(c1)OCO2 | 28.7%
O=C(Cc1ccc(Cl)cc1)N/N=C/c1cccc(O)c1 | -4.31%
COc1ccc(CCC(=O)N/N=C/c2ccc3c(c2)OCO3)cc1 | 4.06%
O=C(Cc1ccc(Cl)cc1)N/N=C/c1ccccc1 | 3.03%
O=C(CCC(=O)OCc1ccc([N+](=O)[O-])cc1)Nc1ccc(F)cc1 | 4.88%
O=C(CC(c1ccccc1)c1ccccc1O)NCCN1CCOCC1 (configuration not stated) | -6.2%
Nc1ccccc1-n1c(=O)n(Cc2ccccc2F)c(=O)c2[nH]cnc21 | 3.12%
C=CCn1c(SCc2cc(=O)n3cc(C)ccc3n2)nnc1-c1cccc(C)c1 | 8.24%
CSCC[C@H](NC(=O)OC(C)(C)C)C(=O)N1CCC(C(=O)NCC(=O)Nc2ccc(C)cc2)CC1 | -4.04%
COCCNC(=O)c1ccc(-c2csc(C)n2)cc1 | 3.59%
C[C@@H]1CN([C@H](C)CO)C(=O)c2cc(Br)cnc2O[C@@H]1CN(C)C(=O)C1CCOCC1 | 8.56%
CNc1nnc(-c2cccc(N(C)C)c2)s1 | 4.36%
CNc1nnc(-c2ccncc2)s1 | 6.68%
Cc1cc(OCC(=O)NCC2CCC(C(=O)O)CC2)c2c(C)c(Cc3ccccc3)c(=O)oc2c1 (configuration not stated) | 1.13%
CCCc1cc(=O)[nH]c(SCC(=O)NC)n1 | 2.55%
CCCCNC(=O)c1ccc(CS(=O)(=O)c2ccc(OC)cc2)o1 | -10.9%
CCOc1ccc(S(=O)(=O)Nc2ccc(C(=O)NCC(c3ccc(OC)cc3)N3CCOCC3)cc2)cc1 (configuration not stated) | 5.24%
COc1ccc(CN2CCC(=O)N(CCO)CC2)cc1OC | 7.88%

Compound | inhibition
O=C(c1ccco1)N1CCN(Cc2cn[nH]c2-c2ccc(F)cc2F)CC1 | -5.62%
Cn1c(=O)[nH]c(Nc2ccccc2)c([N+](=O)[O-])c1=O | 5.65%
Cn1c(=O)[nH]c(Nc2ccc(F)cc2)c([N+](=O)[O-])c1=O | 8.12%
Cc1ccc(C(=O)NCCCNC(=O)c2ccco2)cc1 | 4.3%
CN(CC(=O)Nc1c(Cl)cccc1Cl)C(=O)C1CCN(C(=O)Nc2ccccc2)CC1 | -1.59%
COc1ccccc1CCC(=O)OCC(=O)Nc1ccc(C(N)=O)cc1 | -2.01%
Cc1ccc(S(=O)(=O)N2CCCCC2)cc1NC(=O)CSc1nc(N)cc(=O)[nH]1 | 4.78%
Cc1c(-c2ccccc2)sc(Br)c1C(=O)N1CCOCC1 | 2.64%
COC(=O)c1c(N)sc(C(=O)N2CCOCC2)c1C | 8.37%
Cc1ccc(N(C(C)C(=O)O)S(=O)(=O)c2cccnc2)cc1 (configuration not stated) | 4.39%
Cc1ccc(C2=NOC(=O)/C2=C\C=C\c2ccccc2)cc1 | 6.67%
O=C1ON=C(c2ccccc2)/C1=C/c1cccnc1 | 3.82%
COc1cc([N+](=O)[O-])ccc1-c1ccc(/C=C2\C(=O)ON=C2c2ccccc2)o1 | 25%
Cc1ccc(C2=NOC(=O)/C2=C\c2ccccc2)cc1 | 8.59%
COc1ccc(/C=C2\C(=O)ON=C2c2ccccc2)cc1 | 24.6%
CN(C)/C=C1\C(=O)ON=C1c1ccccc1 | 11.7%
O=C1ON=C(c2ccccc2)/C1=C/c1ccc(-c2ccccc2[N+](=O)[O-])o1 | 7.69%
O=C1ON=C(c2ccccc2)/C1=C\c1ccco1 | 19.1%
Cc1ccc(CNS(=O)(=O)NCc2ccc(Cl)cc2)cc1 | 0.28%
COc1ccc(N2CCN(C(=O)COC(=O)CCS(=O)(=O)c3ccc(C)cc3)CC2)cc1 | 20.8%
O=S(=O)(c1ccc2ccccc2c1)N1CCNCC1 | 11.3%
COc1ccc(CNC(=O)CN(C(=O)CCC(=O)Nc2ccccn2)c2cccc(C)c2C)cc1 | 6.1%
CCc1nnc(NC(=O)CSc2nnc3ncccn23)s1 | 4.86%
CC(=O)Nc1cccc(NC(=O)CSc2n[nH]c(-c3ccccc3)n2)c1 | 2.62%
O=[N+]([O-])c1ccccc1S(=O)(=O)N1CCCc2ccccc21 | -4.93%

Compound | inhibition
O=c1c(O)c(-c2cc(O)c(O)c(O)c2)oc2cc(O)cc(O)c12 | -51.5%
O=c1c(O)c(-c2ccc(O)c(O)c2)oc2cc(O)cc(O)c12 | 24.2%
COc1ccc(-c2oc3cc(O)c(OC)c(O)c3c(=O)c2OC)cc1O | 26.4%
O=c1cc(O)c2ccc(O)cc2o1 | 11.2%
COc1c(-c2ccc(O)cc2)oc2cc(O)cc(O)c2c1=O | 8.09%
O=c1c(-c2ccc(F)cc2)coc2cc(O)ccc12 | 2.56%
O=c1c(O)c(-c2ccccc2)oc2cc(O)cc(O)c12 | 9.81%
COc1ccc(-c2coc3cc(O)ccc3c2=O)cc1 | -1.73%
CC1(C)CC(=O)C(N=Nc2ccc3ncsc3c2)=C(O)C1 | 9.23%
Cc1cc(C)c(/C([O-])=C(/C(=S)Nc2ccc(SC(F)F)cc2)[n+]2ccccc2)cc1C | -14.3%
Cc1cc(C(=O)N2CCCC(N3CCN(c4cccc(Cl)c4)CC3)C2)n(C)n1 (configuration not stated) | 9.25%
O=C(COc1ccccc1)N[C@@H]1c2ccccc2CC[C@@H]1OCc1ccccc1 | 3.68%
CCN(C(=S)NC(=O)c1ccco1)c1cccc2ccccc12 | 15.5%
N/C(Cc1ccc(Cl)cc1Cl)=N\OC(=O)Cc1cccs1 | 6.38%
O=C(COc1ccc(-c2nnco2)cc1)NC1CCS(=O)(=O)C1 (configuration not stated) | 2.22%
Cn1c(SCC(=O)N2CCc3ccccc3C2)nnc1-c1cccs1 | -0.2%
COc1cc(C=C2C(=O)c3ccccc3C2=O)cc(OC)c1 | 5.79%
COc1cc(C=C2C(=O)c3ccccc3C2=O)ccc1O | 15.4%
COc1cccc(/C=C2\CCc3ccccc3C2=O)c1 | 7.06%
COc1cc(/C=C2\CCc3ccccc3C2=O)cc(OC)c1OC | 4.54%
COc1ccc(/C=C2\CCc3ccccc3C2=O)cc1O | 12.2%
COc1cc(/C=C2/CCc3ccccc3C2=O)cc(OC)c1OC | 4.12%
